# Source: ChEMBL document CHEMBL1961873, “Compounds: GSK PKIS; Assays: Nanosyn kinase panel” (2012)
# “And” between values parts separate entries of the source, which are not always exact repeats. Identical values can stand only once.
# Legend:
# [1] = biological target: RAC-alpha serine/threonine-protein kinase (Homo sapiens) (UniProt P31749); settings: at 0.1 µM
# [2] = biological target: RAC-alpha serine/threonine-protein kinase (Homo sapiens) (UniProt P31749); settings: at 1 µM
# [3] = biological target: RAC-beta serine/threonine-protein kinase (Homo sapiens) (UniProt P31751); settings: at 0.1 µM
# [4] = biological target: RAC-beta serine/threonine-protein kinase (Homo sapiens) (UniProt P31751); settings: at 1 µM
# [5] = biological target: RAC-gamma serine/threonine-protein kinase (Homo sapiens) (UniProt Q9Y243); settings: at 0.1 µM
# [6] = biological target: RAC-gamma serine/threonine-protein kinase (Homo sapiens) (UniProt Q9Y243); settings: at 1 µM
# [7] = biological target: G protein-coupled receptor kinase 6 (Homo sapiens) (UniProt P43250); settings: at 0.1 µM
# [8] = biological target: G protein-coupled receptor kinase 6 (Homo sapiens) (UniProt P43250); settings: at 1 µM
# [9] = biological target: T1, Rhodopsin kinase GRK7 (Homo sapiens) (UniProt Q8WTQ7); settings: at 0.1 µM
# T1 sequence (whole entry): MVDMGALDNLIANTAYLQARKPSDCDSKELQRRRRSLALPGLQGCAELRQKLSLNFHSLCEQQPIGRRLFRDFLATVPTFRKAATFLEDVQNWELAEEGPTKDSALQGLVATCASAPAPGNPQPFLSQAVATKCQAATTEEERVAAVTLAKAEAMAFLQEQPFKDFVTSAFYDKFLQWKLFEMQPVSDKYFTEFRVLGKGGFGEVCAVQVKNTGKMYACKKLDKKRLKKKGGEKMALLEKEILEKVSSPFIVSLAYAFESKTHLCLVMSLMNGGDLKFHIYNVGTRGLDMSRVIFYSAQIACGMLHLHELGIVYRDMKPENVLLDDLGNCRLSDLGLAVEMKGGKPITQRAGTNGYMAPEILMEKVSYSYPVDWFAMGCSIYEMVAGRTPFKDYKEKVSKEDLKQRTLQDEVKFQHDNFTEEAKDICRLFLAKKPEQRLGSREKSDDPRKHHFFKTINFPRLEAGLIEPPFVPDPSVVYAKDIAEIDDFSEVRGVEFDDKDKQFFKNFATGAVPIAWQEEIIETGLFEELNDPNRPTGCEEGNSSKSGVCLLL
# [10] = biological target: T1, Rhodopsin kinase GRK7 (Homo sapiens); settings: at 1 µM
# Chain of G protein-coupled receptor kinase 6 (Homo sapiens) (P43250 whole entry, looked up): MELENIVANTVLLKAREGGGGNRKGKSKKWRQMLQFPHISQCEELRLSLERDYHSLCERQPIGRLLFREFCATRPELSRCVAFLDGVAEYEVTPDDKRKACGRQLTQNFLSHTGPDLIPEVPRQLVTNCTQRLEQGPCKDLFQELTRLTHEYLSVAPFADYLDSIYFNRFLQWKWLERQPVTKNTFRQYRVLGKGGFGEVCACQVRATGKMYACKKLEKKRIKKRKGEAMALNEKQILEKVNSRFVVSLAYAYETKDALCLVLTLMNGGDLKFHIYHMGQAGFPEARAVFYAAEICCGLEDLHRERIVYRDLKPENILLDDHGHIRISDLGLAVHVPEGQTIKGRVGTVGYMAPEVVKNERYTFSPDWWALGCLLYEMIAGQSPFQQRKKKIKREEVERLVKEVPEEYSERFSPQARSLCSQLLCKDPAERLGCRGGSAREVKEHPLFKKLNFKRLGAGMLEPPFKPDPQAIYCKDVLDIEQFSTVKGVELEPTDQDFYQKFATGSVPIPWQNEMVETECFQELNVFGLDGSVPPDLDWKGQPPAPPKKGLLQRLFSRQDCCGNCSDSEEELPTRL
# Chain of RAC-alpha serine/threonine-protein kinase (Homo sapiens) (P31749 whole entry): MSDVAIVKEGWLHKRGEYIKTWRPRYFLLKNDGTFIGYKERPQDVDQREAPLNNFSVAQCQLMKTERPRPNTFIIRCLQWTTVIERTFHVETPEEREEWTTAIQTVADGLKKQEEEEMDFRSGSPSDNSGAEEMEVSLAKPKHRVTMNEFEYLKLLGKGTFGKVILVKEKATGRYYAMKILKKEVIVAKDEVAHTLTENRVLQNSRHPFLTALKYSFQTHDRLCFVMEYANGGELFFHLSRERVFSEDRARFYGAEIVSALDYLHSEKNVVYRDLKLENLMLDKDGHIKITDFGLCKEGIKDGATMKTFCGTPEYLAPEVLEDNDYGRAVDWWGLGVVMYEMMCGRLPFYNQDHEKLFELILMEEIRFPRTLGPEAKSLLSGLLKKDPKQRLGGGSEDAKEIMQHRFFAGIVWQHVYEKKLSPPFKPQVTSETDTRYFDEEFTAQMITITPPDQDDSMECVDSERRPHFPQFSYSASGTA
# Chain of RAC-gamma serine/threonine-protein kinase (Homo sapiens) (Q9Y243 whole entry): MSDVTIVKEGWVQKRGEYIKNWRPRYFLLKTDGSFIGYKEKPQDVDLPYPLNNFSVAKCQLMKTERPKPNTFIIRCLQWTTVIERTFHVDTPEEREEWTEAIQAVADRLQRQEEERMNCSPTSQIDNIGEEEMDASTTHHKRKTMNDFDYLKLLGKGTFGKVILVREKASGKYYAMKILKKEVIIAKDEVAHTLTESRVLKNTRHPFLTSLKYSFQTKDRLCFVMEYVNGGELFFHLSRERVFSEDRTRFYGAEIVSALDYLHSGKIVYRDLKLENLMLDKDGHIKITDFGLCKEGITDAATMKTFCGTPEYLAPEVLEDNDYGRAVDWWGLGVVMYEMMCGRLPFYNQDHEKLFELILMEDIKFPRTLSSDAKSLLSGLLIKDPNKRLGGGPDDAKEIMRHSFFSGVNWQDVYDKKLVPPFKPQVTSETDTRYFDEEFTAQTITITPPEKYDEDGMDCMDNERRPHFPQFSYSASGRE
# Chain of RAC-beta serine/threonine-protein kinase (Homo sapiens) (P31751 whole entry): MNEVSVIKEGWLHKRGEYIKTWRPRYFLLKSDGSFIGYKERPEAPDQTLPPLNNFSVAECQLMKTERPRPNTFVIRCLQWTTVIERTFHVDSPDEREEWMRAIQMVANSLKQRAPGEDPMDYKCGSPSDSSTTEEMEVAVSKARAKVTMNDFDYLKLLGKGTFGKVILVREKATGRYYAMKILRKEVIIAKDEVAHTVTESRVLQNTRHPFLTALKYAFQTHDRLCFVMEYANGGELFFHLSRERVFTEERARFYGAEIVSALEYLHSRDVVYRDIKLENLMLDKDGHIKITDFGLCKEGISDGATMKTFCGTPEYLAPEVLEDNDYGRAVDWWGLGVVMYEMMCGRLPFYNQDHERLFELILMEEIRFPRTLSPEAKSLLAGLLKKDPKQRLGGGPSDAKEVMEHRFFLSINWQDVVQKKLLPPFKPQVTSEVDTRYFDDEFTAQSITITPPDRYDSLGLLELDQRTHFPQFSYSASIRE
SMILES,inhibition [1],inhibition [2],inhibition [3],inhibition [4],inhibition [5],inhibition [6],inhibition [7],inhibition [8],inhibition [9],inhibition [10]
NC(=O)c1ccc2c(-c3ccnc(NCCCO)n3)c(-c3ccc(F)cc3)nn2c1,0.79%,-0.47%,1.62%,1.08%,1.04%,2.17%,0.86%,2.38%,1.93%,4.08%
COc1cc2c(cc1Nc1nc(Nc3cccc(F)c3C(N)=O)c3cc[nH]c3n1)N(C(=O)CN1CCN(C(C)C)CC1)CC2,0.64%,1.39%,1.31%,3.18%,1.35%,3.89%,7.5%,26.5%,6.57%,18.7%
COC(=O)Nc1nc2cc(Oc3ccc(NC(=O)Nc4ccccc4)cc3)ccc2[nH]1,0.35%,0.28%,1.44%,1.16%,2.24%,0.78%,3.76%,10.8%,4.75%,15.2%
Fc1cccc(COc2ccc(Nc3ncncc3C#Cc3ccccc3)cc2Cl)c1,0.45%,1.07%,1.28%,1.61%,0.72%,1.12%,7.01%,9.97%,5.2%,9.23%
COc1ccc(Nc2ncc(-c3ccccc3)o2)cc1OC,-0.43%,0%,-0.16%,0.11%,-0.29%,1.24%,-1.81%,-1.23%,-1.93%,1.56%
CCOc1ccc2c(-c3ccnc(Nc4cc(OC)cc(C(F)(F)F)c4)n3)cnn2n1,0.02%,0.45%,0.01%,0.53%,0.18%,0.45%,2.38%,0.28%,-0.23%,16.9%
Nc1ncnc2occ(-c3ccc(NC(=O)Nc4cc(C(F)(F)F)ccc4F)cc3)c12,0.73% and -2.6%,0.58% and -1.87%,1.35% and -1.97%,0.45% and -2.44%,1.41% and -1.65%,1.58% and 0.37%,0.64% and -1.58%,-4.06% and -1.29%,0.46% and 3.18%,-5.44% and -7.01%
CNC(=O)c1cncc(/C=C/c2ccccc2C)c1,0.63%,1.08%,2.41%,2.34%,1.3%,1.52%,3.92%,8.41%,3.15%,0.44%
O=C(O[C@H]1CN[C@H](C#Cc2cc3ncnc(Nc4ccc(OCc5cccc(F)c5)c(Cl)c4)c3s2)C1)N1CCOCC1,0.61%,0.67%,2.23%,2.72%,1.68%,1.6%,9.5%,13.6%,5.62%,16%
CS(=O)(=O)CCNCc1ccc(-c2ccc3ncnc(Nc4ccc(OCc5cccc(C(F)(F)F)c5)cc4)c3c2)o1,0.68%,0.01%,0.73%,1.64%,0.95%,2.79%,6.2%,3.84%,8.32%,0.47%
CN1CCC(C(=O)Nc2n[nH]c3nc(-c4ccc(O)cc4)c(Br)cc23)CC1,-3.78% and 0.82%,-3.1% and -0.05%,-1.35% and 0.28%,-1.57% and 1.31%,-2.51% and 0.97%,-0.95% and 3.11%,8.47% and 0.32%,20.1% and 5.9%,5.9% and 4.12%,16.7% and -0.01%
c1cnn2ncc(-c3ccnc(NCCCN4CCOCC4)n3)c2c1,0.48%,0.29%,1.29%,1.85%,1.38%,1.68%,4.92%,3.86%,20.1%,15.5%
COc1cc(N2CCN(C(C)C)CC2)ccc1Nc1nc(Nc2cccc3ncccc23)c2cc[nH]c2n1,-0.64%,-0.94%,-0.9%,-0.32%,0.92%,0.55%,-0.14%,-0.02%,-2.45%,0.29%
CN(c1ccc(NC(=O)NCCN2CCOCC2)cc1)c1ccnc(Nc2ccc(CS(C)(=O)=O)cc2)n1,0.71%,-0.42%,0.78%,0.37%,0.73%,0.19%,4.41%,7.67%,3.45%,5.28%
CC1(C)CC(n2cnc(-c3ccc(F)cc3)c2-c2ccnc(N)n2)CC(C)(C)N1,-0.24%,0.14%,-0.58%,0.6%,0.06%,-0.35%,0.95%,2.33%,-0.49%,-1.38%
CCS(=O)(=O)c1ccc(OC)c(Nc2ncc(-c3cccc(C(C)=O)c3)o2)c1,0.68%,0.26%,0.96%,2.41%,1.01%,1.05%,3.78%,10.8%,4.52%,4.18%

SMILES,inhibition [1],inhibition [2],inhibition [3],inhibition [4],inhibition [5],inhibition [6],inhibition [7],inhibition [8],inhibition [9],inhibition [10]
COc1cccc(Nc2nccc(-c3cnn4ncccc34)n2)c1,1.34%,0.43%,1.17%,0.61%,1.46%,-0.03%,4.14%,0.06%,1.07%,-2.16%
Cc1cc(O)cc(C)c1/C=C/c1cncc(C(=O)OC(C)(C)C)c1,0.38%,0.97%,1.75%,0.98%,1.33%,1.34%,2.27%,2.46%,7.07%,6.87%
Cn1c(-c2nonc2N)nc2cnccc21,0.27%,0.36%,2.48%,1.66%,1.14%,1.35%,3.53%,4%,4.22%,2.15%
CN(C)CCNC(=O)Nc1ccc(N(C)c2ccnc(Nc3ccc(CS(C)(=O)=O)cc3)n2)cc1,1.23%,0.77%,1.42%,0.96%,1.47%,1.13%,2.73%,-0.52%,3.11%,-0.51%
O=C(Nc1n[nH]c2nnc(-c3cccnc3)cc12)C1CC1,-0.73%,-0.67%,-0.56%,0.1%,-0.57%,5.03%,3.53%,0.48%,2.31%,-1.4%
N#Cc1cccc(Nc2ncc(-c3ccccc3)o2)c1,0%,-0.69%,0.15%,0.75%,0.9%,-0.1%,5.37%,8.61%,2.76%,11.2%
CS(=O)(=O)CCNCc1ccoc1-c1ccc2ncnc(Nc3ccc(OCc4ccccc4)cc3)c2c1,-0.19%,0.18%,-0.24%,0.41%,-0.09%,2.03%,0.69%,1.77%,4.11%,-0.84%
O=C(O[C@H]1CN[C@H](C#Cc2cc3ncnc(Nc4ccc5c(ccn5Cc5cc(F)ccc5F)c4)c3s2)C1)N1CCOCC1,0.34%,1.4%,1.89%,1.81%,0.84%,0.51%,3.43%,5.16%,3.33%,3.94%
NS(=O)(=O)c1cccc(N/C=C2\C(=O)Nc3ccccc32)c1,0.57%,0.97%,1.32%,1.98%,1.37%,0.33%,3.98%,11.5%,2.36%,9.13%
COc1cccc(-n2ncc3c(N/N=C/c4ccc(C(=O)NCCN(C)C)cc4)ncnc32)c1,0.53%,-4.74%,1.29%,-2.95%,1.33%,-1.17%,-2.74%,-7.47%,1.52%,-8.73%
Cc1cc(O)cc(C)c1/C=C/c1cncc(C(N)=O)c1,0.41%,1.41%,1.8%,1.63%,1.06%,1.18%,2.81%,0.48%,0.88%,-1.37%
Cc1c2ccc(N(C)c3ccnc(Nc4cccc(S(N)(=O)=O)c4)n3)cc2nn1C,-2.15%,-4.81%,-2.16%,-3.49%,-0.07%,-4.61%,-0.96%,1.02%,3.31%,8.97%
CC1=C(C(=O)Nc2ccc3[nH]nc(C)c3c2)C(c2ccc(C(F)(F)F)cc2)CC(=O)N1 (stereo not given),1.17%,1.18%,0.84%,1.11%,0.54%,2.53%,3.68%,14.7%,0.8%,-5%
COc1cc(Nc2ncc(-c3ccccc3)o2)cc(OC)c1,1.36%,1.33%,1.9%,2.08%,0.79%,3.26%,0.04%,-0.63%,19.2%,18.7%
O=C(O[C@H]1CN[C@H](C#Cc2cc3ncnc(Nc4ccc5c(cnn5Cc5ccccc5)c4)c3s2)C1)N1CCOCC1,-0.59%,-0.52%,-0.56%,-0.1%,-1.03%,0.11%,-0.66%,2.38%,2.39%,0.44%
